Assay results published in PubChem BioAssay AID2284183 (EPA ToxCast).
Activity calls are given as the source filed them. The calls were made as follows: active = hit-call score of the fitted dose curve at least 0.9, where 1 is the maximum; inactive = score below 0.9.

Target: human Tachykinin Receptor NK2 Agonism, TACR2 (gene 6865) (UniProt P21452)
Test: ERF_TW_GPCR_hTACR2: Eurofins (ERF) G Protein-Coupled Receptor (GPCR) Radioligand Binding LeadHunter Assay for human Tachykinin Receptor NK2 Agonism
Procedure: ERF_TW_GPCR_hTACR2 is a biochemical, single-readout assay that uses extracted gene-proteins in a cell-free assay. Measurements were taken 1.5 hour after chemical dosing in a 96-well plate. See NK2 Human Tachykinin GPCR Binding (Antagonist Radioligand) Assay, Panlabs.ERF_TW_GPCR_hTACR2 is an assay component calculated from the ERF_TW_GPCR_hTACR2 assay. It is designed to measure radioligand binding using a type of binding reporter as detected by scintillation counting with radiometry technology.Data from the assay component ERF_TW_GPCR_hTACR2 was analyzed at the assay endpoint, ERF_TW_GPCR_hTACR2, in the positive analysis fitting direction relative to DMSO as the negative control and baseline of activity. Using a type of binding reporter, loss-of-signal activity can be used to understand changes in radioligand binding as they relate to gene TACR2. To generalize the intended target to other relatable targets, this assay endpoint is annotated to the gpcr intended target family, where the subfamily is tachykinin.
Human recombinant neurokinin NK2 receptor expressed in CHO-hNK2 cells are used to prepare membranes in modified HEPES buffer pH 7.4. A 5 ug aliquot of membrane is incubated with 0.02 nM [125I]-Neurokinin A for 120 minutes at 25C. […] Membranes are filtered and washed, the filters are then counted to determine [125I]-Neurokinin A specifically bound. […]

Sequence of human Tachykinin Receptor NK2 Agonism, TACR2 (gene 6865) (P21452 whole entry, looked up): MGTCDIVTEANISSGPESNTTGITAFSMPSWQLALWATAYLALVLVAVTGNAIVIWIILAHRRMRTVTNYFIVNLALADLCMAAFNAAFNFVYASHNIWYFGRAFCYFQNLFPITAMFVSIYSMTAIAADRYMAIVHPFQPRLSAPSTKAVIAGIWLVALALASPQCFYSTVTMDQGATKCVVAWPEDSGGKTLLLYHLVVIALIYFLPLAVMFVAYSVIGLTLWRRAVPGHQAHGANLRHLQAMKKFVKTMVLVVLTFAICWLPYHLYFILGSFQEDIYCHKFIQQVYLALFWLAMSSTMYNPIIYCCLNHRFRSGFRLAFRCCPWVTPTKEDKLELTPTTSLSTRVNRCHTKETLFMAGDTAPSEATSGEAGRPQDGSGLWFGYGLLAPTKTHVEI

Row | Structure (SMILES) | AC50
1 | O=C(/C=C/c1ccc(O)cc1)CC(=O)/C=C/c1ccc(O)cc1 | 1.08 µM (active)
